Bioassay records: PubChem, National Center for Advancing Translational Sciences (NCATS)
Hits are enriched below; roughly 21% of the tested compounds scored in any of these assays.
Pf growth 48h: P. falciparum growth inhibition at 48 hours (one generation); 310,000 tested, 5.9% active; AID 504832; Potency, µM (doses to about 28.7 µM), most hits filed as inhibitors; P. falciparum luciferase growth in erythrocytes, 48 h
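Compounds are pin-transferred into medium, infected erythrocytes (2% hematocrit, 0.1% parasitemia final) are added, and plates sit one parasite generation at 37 C in 5% CO2. Detection reagent is then added and luminescence measured.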
HCV inhibitor: HCV inhibition; Huh7.5.1 HCVcc-Cre infection, luciferase reporter, 44 h; Potency, µM (titrated, usually from 41.8 µM), usual class: inhibitors; 340,000 tested, 3.4% active
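Whole-lifecycle infectious HCVcc-Cre system; cells 1,000/well, compound then virus (~0.5 moi) added 4 h after plating, 44 h culture. Luciferase read 15 sec following 15 min substrate incubation, room temp.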
Pf growth 96h: P. falciparum growth inhibition at 96 hour, primary screen for plastid delayed-death inhibitors; P. falciparum luciferase reporter growth, 96 h; Potency, µM (top dose mostly 28.7 µM), usual class: inhibitors; 320,000 tested, 6.9% active; AID 504834
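P. falciparum expressing integrated firefly luciferase grown in erythrocytes (2% hematocrit, 0.05% parasitemia final) with compounds for 96 hours at 37 C, 5% CO2. Growth inhibition read as loss of luminescence after adding luciferase detection reagent.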
AMA1-RON2 inh: inhibitors of Plasmodium falciparum AMA1-RON2 interaction; AlphaScreen AMA1-biotinylated RON2 peptide binding; Potency, µM (doses to about 58.2 µM), actives largely listed as inhibitors; 360,000 tested, 0.2% active; note: nearly all actives have a fitted effect of over 45% in size
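AMA1 (3D7) with his tag at 25 nM final met compounds first, then biotinylated RON2 peptide at 25 nM; detection used donor plus acceptor beads, 10 µg/mL apiece, read by AlphaScreen after 30 min at room temperature.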
CHX counter: counter-screen hit for Shiga toxin inhibitors, cycloheximide. cell reporter, cycloheximide protein synthesis inhibition counterscreen. max response, %. 300,000 tested, 12% active; in the data active = max response mostly above about 13%, no sharp cut-off; inactive = mostly below about 14%; note: read at 38.3 µM for the half of the compounds with a filed dose
Shiga toxin inh: blocks Shiga toxin action in Vero cells; AID 2315; inhibition, % at 38.7 µM; Vero cells, Shiga toxin protein synthesis inhibition reporter; 290,000 tested, 9.2% active; in the data active = inhibition mostly above about 28%, no sharp cut-off; inactive = mostly below about 43%
Each line names hits and unclear results; the compound was inactive in the other large screens. Unless noted, calls come from the whole dose curve; as a rule, active = well fitted curve in the direction sought with a large enough effect; inconclusive = small, poorly fitted or top-dose-only effect, or another doubt; inactive = no such curve, though single readings can be large; an effect the other way counts as inactive or inconclusive.

CCN1CCN(Cc2ccc(NC(=O)c3ccc(C)c(NC(=O)C(=O)c4c[nH]c5ccccc45)c3)cc2C(F)(F)F)CC1	Pf growth 48h 0.37µM, HCV inhibitor inconclusive, Pf growth 96h 0.41µM, AMA1-RON2 inh inconclusive
Cc1cccc(NC(=O)C(C)Sc2nc3ccccc3c(=O)n2CCCN2CCOCC2)c1 (stereo not given)	Pf growth 48h 13µM, HCV inhibitor inconclusive, Pf growth 96h 8.3µM (no result: CHX counter, Shiga toxin inh)
CC(c1ccco1)N(C(=O)Nc1ccc(Cl)cc1)c1ccccn1 (stereo not given)	CHX counter 10.6
Cc1nc2cc(Cc3ccccc3)ccc2o1	none (no result: Pf growth 48h, Pf growth 96h, CHX counter, Shiga toxin inh)
COc1ccc(N/N=C(\C#N)C(=N)N2CCCCC2)cc1	CHX counter 43, Shiga toxin inh 68
Cc1ccc(C(=O)Nc2ccc3nc(C)sc3c2)o1	none (no result: Pf growth 48h, HCV inhibitor, Pf growth 96h, CHX counter, Shiga toxin inh)
NC(=O)c1ncn(C2OC(CO)C(O)C2O)n1 (stereo not given)	Pf growth 48h inconclusive, Pf growth 96h 12µM (no result: HCV inhibitor, AMA1-RON2 inh, CHX counter, Shiga toxin inh)
CN1CCN(c2ccc(NC(=O)CSc3ccccc3)cc2F)CC1	CHX counter 49, Shiga toxin inh 61
NC(=O)C1CCCN(CC(=O)Nc2cc(S(=O)(=O)N3CCOCC3)ccc2N2CCCC2)C1 (stereo not given)	Pf growth 96h inconclusive (no result: CHX counter, Shiga toxin inh)
Cc1nn(CC(=O)Nc2ccc(Cl)cc2)c(=O)c2cc(-c3ccccc3)nn12	HCV inhibitor inconclusive, Pf growth 96h inconclusive
CCC(=O)Nc1ccc(NC(=O)C23CC4CC(CC(C4)C2)C3)cn1	Pf growth 96h inconclusive
Nc1nc(Nc2ccc(Cl)cc2)c(NC=O)c(=O)[nH]1	none (no result: Pf growth 48h, Pf growth 96h, CHX counter, Shiga toxin inh)
CN(CC(=O)Nc1ccc(Cl)c(Cl)c1)C(=O)c1cccc2cccnc12	Pf growth 48h inconclusive (no result: CHX counter, Shiga toxin inh)
COc1nc2c(C)cccc2cc1-c1noc(-c2ccco2)n1	none
CCOC(=O)c1ccccc1N/C=C1\CCCCC1=O	HCV inhibitor inconclusive
CC(Oc1ccccc1)C(=O)Nc1nc(-c2ccccn2)cs1 (stereo not given)	Pf growth 48h 1.9µM, HCV inhibitor inconclusive, Pf growth 96h 2.3µM (no result: CHX counter, Shiga toxin inh)
COc1ccccc1N1CCN(C2CCCN(C(=O)c3cscn3)C2)CC1 (stereo not given)	Pf growth 96h inconclusive
O=C(N/N=C/c1cc(Br)c(Br)o1)C(O)c1ccccc1 (stereo not given)	Pf growth 96h inconclusive
O=C(/C=C/c1ccco1)N1CCN(c2ncccn2)CC1	CHX counter 19, Shiga toxin inh 92
O=C(c1cccc(Cl)c1)N1CCN(Cc2ccc3c(c2)OCO3)CC1	Pf growth 48h inconclusive
Oc1[nH]c2ccccc2c1N=Nc1nc2ccccc2s1	CHX counter 35, Shiga toxin inh 49 (no result: Pf growth 48h)
CCOC(=O)c1sc(NCc2ccco2)c(-c2nc3ccccc3s2)c1N	HCV inhibitor 10µM, Pf growth 96h inconclusive (no result: Pf growth 48h)
O=C(Oc1ccccc1)c1ccc(COC(=O)c2cnccn2)cc1	CHX counter 22
CC(=O)Nc1ccc(-c2ccnc3c2CC(C(=O)NCc2ccco2)O3)cc1 (stereo not given)	none (no result: Pf growth 48h, HCV inhibitor, Pf growth 96h, CHX counter, Shiga toxin inh)
N=c1c2c(n(Cc3ccc([N+](=O)[O-])cc3)c3c1CCC3)CCCC2	Pf growth 48h inconclusive, Pf growth 96h 10.4µM
CS(=O)(=O)c1ccccc1-c1nnc(NC(=O)Cc2ccccc2)o1	HCV inhibitor inconclusive, Pf growth 96h inconclusive
NC1(C(=O)O)CSSC1	HCV inhibitor inconclusive (no result: Pf growth 48h, Pf growth 96h, CHX counter, Shiga toxin inh)
CCCn1c(C)nc2cc(Cl)c(N3CCN(c4nc(-c5ccc(C)cc5)cs4)CC3)cc21	Pf growth 48h 8.3µM, HCV inhibitor inconclusive, Pf growth 96h 5.2µM
Cc1ccc(CCNC(=O)C2CCC(=O)N(Cc3ccccc3F)C2)o1 (stereo not given)	Pf growth 48h inconclusive, HCV inhibitor inconclusive, CHX counter 40, Shiga toxin inh 102
CC(=O)c1c(Cl)nc2ccc(Br)cc2c1-c1ccccc1	HCV inhibitor inconclusive (no result: Shiga toxin inh)
COC(=O)/C=C1\C(=O)N(c2nc3ccc(OC)cc3s2)C(=S)N1c1ccc(F)cc1	none (no result: AMA1-RON2 inh)
COc1ccc(NC(=O)C2CCCN2S(=O)(=O)c2cccc3nsnc23)c(OC)c1 (stereo not given)	Pf growth 48h inconclusive, Pf growth 96h 10.4µM
O=C(CNc1cccc(Cl)c1)c1ccc(Cl)cc1	Pf growth 48h inconclusive, HCV inhibitor inconclusive, Pf growth 96h inconclusive
COC(=O)c1ccccc1NC(=O)c1cc(-c2ccco2)on1	none
O=C(NCCc1ccccc1)c1ccc(NC(=O)C2CC2)cc1	none (no result: Pf growth 48h, Pf growth 96h, CHX counter, Shiga toxin inh)
O=C(N/N=C/c1ccsc1)c1cc(-c2ccncc2)nc2ccccc12	Pf growth 48h inconclusive, Pf growth 96h inconclusive
CCOC(=O)c1c(NC(=O)C(C)OC(=O)c2ccc(NC(=O)CC#N)cc2)sc2c1CCCC2 (stereo not given)	Pf growth 48h inconclusive, HCV inhibitor inconclusive, Pf growth 96h inconclusive (no result: CHX counter, Shiga toxin inh)
C=C1CC2C(=O)N(Cc3cc(OC)ccc3OC)C(C(=O)OCC)C1N2C (stereo not given)	none (no result: Pf growth 48h, HCV inhibitor, Pf growth 96h, AMA1-RON2 inh)
Cc1nc2c(OCc3ccc(C(F)(F)F)cc3)cccn2c1N(C)Cc1cccs1	none (no result: Pf growth 48h, HCV inhibitor, Pf growth 96h, CHX counter, Shiga toxin inh)
COCc1cc(CNC(=O)C2CCC(=O)N(Cc3ccccc3OC)C2)[nH]n1 (stereo not given)	none
CC(OC(=O)/C=C/c1ccco1)C(=O)NC1CCCCC1C (stereo not given)	HCV inhibitor inconclusive (no result: CHX counter, Shiga toxin inh)
O=C1[C@@H](Oc2ccccc2)[C@@H](c2cccnc2)N1c1ccccc1	HCV inhibitor 35µM (no result: Pf growth 48h, Pf growth 96h, CHX counter, Shiga toxin inh)
O=C(NCC(c1ccco1)N1CCN(c2ccccc2F)CC1)C(=O)NC1CCCCC1 (stereo not given)	Pf growth 96h inconclusive (no result: CHX counter, Shiga toxin inh)
COc1ccccc1N(C)S(=O)(=O)c1ccc(C)c(C(=O)Nc2nccs2)c1	Pf growth 48h 12µM, Pf growth 96h inconclusive (no result: CHX counter, Shiga toxin inh)
COc1ccc(CCNC(=O)Nc2nc(C(N)COCc3ccccc3)cs2)cc1OC (stereo not given)	none (no result: Pf growth 48h, HCV inhibitor, Pf growth 96h, CHX counter, Shiga toxin inh)
COc1ccccc1C(=O)Nc1ccc2c(C)cc(=O)oc2c1	CHX counter 35, Shiga toxin inh 107
C=CCOc1ccc(CNCc2cccnc2)cc1	HCV inhibitor inconclusive, Pf growth 96h inconclusive, CHX counter 8.5
Cc1cc(NC(=O)Nc2cccs2)no1	HCV inhibitor inconclusive, CHX counter 16.0
Cc1cccnc1Nc1nc(-c2ccccc2)cs1	HCV inhibitor 15.8µM, CHX counter 66.6, Shiga toxin inh 104.0
COc1ccc2ccccc2c1CNC(C)c1ccccc1 (stereo not given)	HCV inhibitor 5.6µM, Pf growth 96h inconclusive (no result: Shiga toxin inh)
Cc1ccc(C)c(N(C(=O)CNC(=O)c2ccco2)C(C(=O)NC2CCCCC2)c2ccncc2)c1 (stereo not given)	none
N/C(=N\OC(=O)c1ccc2c(c1)OCO2)c1cccc([N+](=O)[O-])c1	CHX counter 31
CCCOc1ccc(C(=O)CCNc2cccc(Cl)c2)cc1	HCV inhibitor inconclusive, CHX counter 25, Shiga toxin inh 130
